Measurements reported in published antibiotic growth screens (doi:10.1016/j.cell.2020.01.021).
The full ranking holds about 2,300 compounds; the median of “relative growth” is about 1, and the lowest 2% start at about 0.046. Only a sample is shown.

These compounds were tested on E. coli BW25113 (assay: relative growth (fraction of control); higher = less inhibition). Details: 50 µM.

| SMILES | relative growth |
| --- | --- |
| CNCC(O)c1ccc(O)c(O)c1.O=C(O)C(O)C(O)C(=O)O (stereo not drawn) | 1.17 |
| CCOC(=O)C(CCc1ccccc1)NC(C)C(=O)N1CCCC1C(=O)O.O=C(O)C=CC(=O)O (stereo not drawn) | 1.07 |
| COCCCOc1cc(CC(CC(N)C(O)CC(C(=O)NCC(C)(C)C(N)=O)C(C)C)C(C)C)ccc1OC.O=C(O)C=CC(=O)O (stereo not drawn) | 0.978 |
| C#CCCCCCCCCCCCC(O)CC(O)CO.C=CCCCCCCCCCCCC(O)CC(O)CO (stereo not drawn) | 0.979 |
| COc1ccc(CN(CCN(C)C)c2ccccn2)cc1.O=C(O)C=CC(=O)O | 1.09 |
| CN1CCC(=C2c3ccccc3CCc3sccc32)CC1.O=C(O)CC(O)C(=O)O | 1.07 |
| CC(C)=CCCC(C)C1CCC2(C)C3=C(CCC12C)C1(C)CCC(O)C(C)(C)C1CC3 (stereo not drawn) | 0.918 |
| CCC1OC(=O)C(C)C(OC2CC(C)(OC)C(O)C(C)O2)C(C)C(OC2OC(C)CC(N(C)C)C2O)C(C)(O)CC(C)C(=O)C(C)C(O)C1(C)O (stereo not drawn) | 0.394 |
| C[N+]1(CCCCC[N+]2(C)CCCC2)CCCC1.O=C([O-])C(O)C(O)C(=O)O.O=C([O-])C(O)C(O)C(=O)O | 0.992 |
| OCC(O)C(O)C(O)CO (stereo not drawn) | 0.987 |
| CN(C)CCOC(C)(c1ccccc1)c1ccccn1.O=C(O)CCC(=O)O (stereo not drawn) | 0.787 |
| CN(C)CCC(c1ccccc1)c1ccccn1.O=C(O)C=CC(=O)O (stereo not drawn) | 0.966 |
| O=c1ccc2ccccc2o1 | 1.09 |
| CN(C)CCOC(c1ccc(Cl)cc1)c1ccccn1.O=C(O)C=CC(=O)O (stereo not drawn) | 0.986 |
| NC(CO)(CO)CO.O=C(c1ccccc1)c1ccc2n1CCC2C(=O)O (stereo not drawn) | 0.914 |
| CCN(CC)CCc1nc(-c2ccccc2)no1.O=C(O)CC(O)(CC(=O)O)C(=O)O | 0.968 |
| CC(C)NCC(O)COc1ccc(COCCOC(C)C)cc1.O=C(O)C=CC(=O)O (stereo not drawn) | 1.04 |
| CN1CCCC1CCOC(C)(c1ccccc1)c1ccc(Cl)cc1.O=C(O)C=CC(=O)O (stereo not drawn) | 1.01 |
| CN1CCCC1c1cccnc1.O=C(O)C(O)C(O)C(=O)O.O=C(O)C(O)C(O)C(=O)O (stereo not drawn) | 1.14 |
| C[N+](C)(C)CCO.Cn1c(=O)c2[n-]cnc2n(C)c1=O | 1.06 |

| SMILES | relative growth |
| --- | --- |
| CN(C)CCOc1ccc(C(=C(CCCl)c2ccccc2)c2ccccc2)cc1.O=C(O)CC(O)(CC(=O)O)C(=O)O | 0.722 |
| Cc1c(OCC(F)(F)F)ccnc1CS(=O)c1nc2ccccc2[nH]1 (stereo not drawn) | 1.01 |
| NCC(O)c1ccc(O)c(O)c1.O=C(O)C(O)C(O)C(=O)O (stereo not drawn) | 1.12 |
| CN(C)CCC(c1ccc(Br)cc1)c1ccccn1.O=C(O)C=CC(=O)O (stereo not drawn) | 1.04 |
| COc1ccc2c3c1OC1CC(O)C=CC31CCN(C)C2 (stereo not drawn) | 0.936 |
| CN1CCCN=C1C=Cc1cccc(O)c1.O=C(O)c1cc2ccccc2c(Cc2c(O)c(C(=O)O)cc3ccccc23)c1O | 1.1 |
| C=C1C2CCC3(C)C(c4ccoc4)OC(=O)CC13OC1CC(O)C(C)(C)C(CC(=O)OC)C12C (stereo not drawn) [3alpha-HYDROXY-3-DEOXYANGOLENSIC ACID METHYL ESTER] | 1.03 |
| OCC(O)C(O)CO (stereo not drawn) | 0.882 |
| Cl.NC(=O)CCC(N)C(=O)O (stereo not drawn) | 1.03 |
| CCN(CCCc1ccccc1)CCCc1ccccc1.O=C(O)CC(O)(CC(=O)O)C(=O)O | 0.881 |
| CN(C)CC(c1ccc(O)cc1)C1(O)CCCCC1.O=C(O)CCC(=O)O (stereo not drawn) | 1.14 |
| CC1=C(C(=O)O)N2C(=O)C(NC(=O)C(N)c3ccccc3)C2SC1 (stereo not drawn) | 1.03 |
| O=C(O)C=CC(=O)O.OCCOCCN1CCN(C2=Nc3ccccc3Sc3ccccc32)CC1 | 0.3 |
| CC1CC2C3CCC4=CC(=O)C=CC4(C)C3(F)C(O)CC2(C)C1(O)C(=O)CO (stereo not drawn) | 0.933 |
| C1CCC(C(CC2CCCCN2)C2CCCCC2)CC1.O=C(O)C=CC(=O)O (stereo not drawn) | 0.52 |
| CCN1CCCC1CNC(=O)c1cc(S(N)(=O)=O)ccc1OC (stereo not drawn) | 1.04 |
| CC12CCC(CC1)C(C)(C)O2 | 1.06 |
| Cc1ccccc1C(OCCN(C)C)c1ccccc1.O=C(O)CC(O)(CC(=O)O)C(=O)O (stereo not drawn) | 1.01 |
| COCCCCC(=NOCCN)c1ccc(C(F)(F)F)cc1.O=C(O)C=CC(=O)O | 0.949 |
| Nc1nc(N)nc(-c2cc(Cl)ccc2Cl)n1.O=C(O)C=CC(=O)O | 1.04 |

| SMILES | relative growth |
| --- | --- |
| CC(N)C(O)c1cccc(O)c1.O=C(O)C(O)C(O)C(=O)O (stereo not drawn) | 0.957 |
| Cc1ccc(S(=O)(=O)O)cc1.NC1CCN(c2nc3c(cc2F)c(=O)c(C(=O)O)cn3-c2ccc(F)cc2F)C1.O (stereo not drawn) | 0.0925 |
| C=CC1=C(C)c2cc3[nH]c(cc4nc(cc5[nH]c(cc1n2)c(C)c5CCC(=O)O)C(CCC(=O)O)=C4C)c(C)c3C=C | 2.63 |
| CNC(C)C1CCC(N)C(OC2C(N)CC(N)C(OC3OCC(C)(O)C(NC)C3O)C2O)O1.O=S(=O)(O)O (stereo not drawn) | 0.786 |
| Cc1cc(C=Cc2ccc3cc(N(C)C)ccc3[n+]2C)c(C)n1-c1ccccc1.O=C([O-])c1cc2ccccc2c(Cc2c(O)c(C(=O)O)cc3ccccc23)c1O | 0.996 |
| CC(C)Cc1ccc(C(C)C(=O)O)cc1 (stereo not drawn) | 0.933 |
| CCN(CC)C(=O)N1CCN(C)CC1.O=C(O)CC(O)(CC(=O)O)C(=O)O | 1.1 |
| O=C(O)c1cc2ccccc2c(Cc2c(O)c(C(=O)O)cc3ccccc23)c1O.OCCOCCN1CCN(C(c2ccccc2)c2ccc(Cl)cc2)CC1 | 1.17 |
| CC(CN(C)C)CN1c2ccccc2CCc2ccccc21.O=C(O)C=CC(=O)O (stereo not drawn) | 1.01 |
| CCCCCCCCCCCCCCCC(=O)NCCO | 1.06 |
| COC1C(C(=O)O)OC(C)C(O)C1O.COC1OC(C(=O)O)C(O)C(O)C1O (stereo not drawn) [ALGINIC ACID [Mol Wt ~200,000; monomers shown]] | 0.862 |
| CN1CCC(=C2c3ccccc3CC(=O)c3sccc32)CC1.O=C(O)C=CC(=O)O | 1.03 |
| C=CC1CN2CCC1CC2C(O)c1ccnc2ccc(OC)cc12.O=C(O)C(O)C(O)C(O)C(O)CO (stereo not drawn) | 0.949 |
| CC(=O)c1ccc2c(c1)N(CCCN(C)C)c1ccccc1S2.O=C(O)C=CC(=O)O | 0.983 |
| CC1OC(OC2C(O)CC(OC3C(O)CC(OC4CCC5(C)C(CCC6C5CC(O)C5(C)C(C7=CC(=O)OC7)CCC65O)C4)OC3C)OC2C)CC(O)C1O (stereo not drawn) | 1.13 |
| Cl.Cl.O=C(O)COCCN1CCN(C(c2ccccc2)c2ccc(Cl)cc2)CC1 (stereo not drawn) | 0.982 |
| C[N+](C)(C)CC(O)CC(=O)[O-] (stereo not drawn) | 0.989 |
| CCOC(=O)C1=C(COCCN)NC(C)=C(C(=O)OC)C1c1ccccc1Cl.O=S(=O)(O)c1ccccc1 (stereo not drawn) | 0.929 |
